For nine molecules, Potency results are on record in PubChem BioAssay (Tox21).

Results filed as inconclusive are left out. Calls of active or inactive are those of the source. Unless noted, calls come from the whole dose curve.

Experiment [1] is described as follows: Nuclear factor erythroid 2-related factor 2/antioxidant responsive element (Nrf2/ARE) small molecule agonists: luciferase reporter gene qHTS assay in human keratinocytes (AID 1919969). Note: nearly all actives have a fitted effect of over 35% in size. Note: potency is the fitted concentration of half-maximal effect. A general note: In a reporter assay the amount or activity of a reporter protein is the signal.
In experiment [2] the target is Gonadotropin-releasing hormone receptor (Homo sapiens) (UniProt P30968). The experiment is described as follows: Human gonadotropin-releasing hormone receptor (GnRHR) small molecule agonists, calcium flux assay in GnRHR-HEK293 cells (AID 1920063). Note: nearly all actives have a fitted effect of over 35% in size. Put shortly: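 HEK293 cells stably expressing human GnRHR were dye-loaded for 1 h at 37 C. Compound was added in agonist mode and fluorescence (Ex/Em 480/540) recorded kinetically for 3 min. Fifteen concentrations, triplicates.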
Sequence of Gonadotropin-releasing hormone receptor (Homo sapiens) (P30968 whole entry, looked up): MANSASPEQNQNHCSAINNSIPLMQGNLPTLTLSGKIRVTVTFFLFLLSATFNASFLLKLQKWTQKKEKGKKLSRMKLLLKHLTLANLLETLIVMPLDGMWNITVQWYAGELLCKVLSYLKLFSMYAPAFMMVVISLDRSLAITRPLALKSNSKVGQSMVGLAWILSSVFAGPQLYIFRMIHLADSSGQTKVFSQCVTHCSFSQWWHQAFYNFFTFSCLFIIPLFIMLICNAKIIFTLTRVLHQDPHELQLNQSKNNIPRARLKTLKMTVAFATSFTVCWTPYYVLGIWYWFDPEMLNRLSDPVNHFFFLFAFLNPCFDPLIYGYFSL
Background: A change in cytosolic calcium serves as a functional read-out for many receptors and channels.

Experiment [3] in a line: G protein-coupled receptor (GPCR) small molecule agonists, calcium flux assay: HEK293 wild type cell line counter screen (AID 1920065). Summed up:
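Wild-type HEK293 cells plated 18 h, loaded with calcium dye 1 h at 37 C, then compounds added in agonist mode (ATP as positive control). Kinetic fluorescence Ex/Em 480/540 recorded 3 min at 1 sec intervals; 15 concentrations, triplicate.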

The nature of experiment [4]: p53 small molecule agonists, cell-based qHTS assay with rat liver microsomes (AID 1963578). Summed up: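 Metabolic activation is supplied by rat liver microsomes with NADPH (each 0.5 mg/mL final). p53RE-bla cells incubate with compound 16 h at 37 C; reporter activity is measured by LiveBLAzer fluorescence.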
(qHTS replaces the single test concentration by a dilution series.)

Experiment [5] is described as follows: p53 small molecule agonists, cell-based qHTS assay (AID 1963582; active = well fitted activation curve with a large enough effect in the signal ratio in the repeat runs, not every such curve was filed as active; the % refers to the signal ratio). Summed up:
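p53RE-bla reporter cells, compounds added in DMSO after 5 h plating, incubated 16 h at 37 C. Beta-lactamase read via 2 h room-temperature LiveBLAzer B/G FRET substrate, fluorescence intensity.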

In experiment [6] the target is 5-hydroxytryptamine receptor 2A (Homo sapiens) (UniProt P28223). The experiment is described as follows: 5-hydroxytryptamine receptor 2A (HTR2A) small molecule antagonists, cell-based qHTS assay (AID 1963586). Note: nearly all actives have a fitted effect of over 45% in size. Note: potency is the fitted concentration of half-maximal effect. Put shortly: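 Antagonist-mode intracellular calcium assay: DOI (4 nM) added after 5 min compound pre-incubation at room temperature to dye-loaded HTR2A-CHO cells. Fluorescence followed for 3 min, sampled every second.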
Sequence of 5-hydroxytryptamine receptor 2A (Homo sapiens) (P28223 whole entry, looked up): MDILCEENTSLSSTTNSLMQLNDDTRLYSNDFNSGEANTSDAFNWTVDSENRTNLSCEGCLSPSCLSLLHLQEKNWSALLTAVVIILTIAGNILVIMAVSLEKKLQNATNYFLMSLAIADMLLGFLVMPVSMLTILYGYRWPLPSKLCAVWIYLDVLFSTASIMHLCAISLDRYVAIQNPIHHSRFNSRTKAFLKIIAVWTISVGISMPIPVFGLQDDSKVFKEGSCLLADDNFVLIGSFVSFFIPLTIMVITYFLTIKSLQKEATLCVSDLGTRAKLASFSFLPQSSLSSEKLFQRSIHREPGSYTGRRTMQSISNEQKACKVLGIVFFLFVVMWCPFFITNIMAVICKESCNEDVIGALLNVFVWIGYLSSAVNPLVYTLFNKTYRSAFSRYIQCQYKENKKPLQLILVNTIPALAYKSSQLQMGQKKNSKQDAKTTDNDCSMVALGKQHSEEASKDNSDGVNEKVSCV

Experiment [7] deals with Muscarinic acetylcholine receptor M1 (Homo sapiens) (UniProt P11229). The experiment is described as follows: Cholinergic receptor muscarinic 1 (CHRM1) small molecule antagonists, cell-based qHTS assay (AID 1963588). Note: nearly all actives have a fitted effect of over 40% in size. Note: potency is the fitted concentration of half-maximal effect. Put shortly:
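CHRM1-CHO calcium-flux assay, antagonist mode. Cells were seeded 18 h, dye-loaded 1 h at 37 C and given compound for 5 min at RT, then acetylcholine was added at 50nM. FDSS fluorescence was read 3 min; 15 concentrations, three runs.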

The target is the same in experiment [8]. As to the kind of experiment: Cholinergic receptor muscarinic 1 (CHRM1) small molecule agonists, cell-based qHTS assay (AID 1963589). Note: nearly all actives have a fitted effect of over 35% in size. Summed up: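 CHO cells stably expressing human CHRM1 were loaded with calcium dye for 1 h at 37 C, then compound was added in agonist mode. Intracellular calcium fluorescence was followed kinetically at 1 s intervals. Fifteen concentrations were tested in three independent runs.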

Experiment [9] can be described thus: cAMP Responsive Elements (CRE) small molecule agonists, cell-based qHTS assay (AID 1963590). Note: potency is the fitted concentration of half-maximal effect. Put shortly: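 CRE-bla HEK 293T cells, 2,000/well in DMEM with 10% dialyzed FBS and 25 mM HEPES, pre-incubated 18 h at 37 C, then exposed to compound 3 h at 37 C. Beta-lactamase reporter read with LiveBLAzer B/G FRET substrate after 2 h at room temperature.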
The target of experiment [10] is Beta-2 adrenergic receptor (Homo sapiens) (UniProt P07550). As to the kind of experiment: Adrenergic beta2 receptor (ADRB2) small molecule antagonists, cell-based qHTS assay (AID 1963592). Note: nearly all actives have a fitted effect of over 50% in size. Note: potency is the fitted concentration of half-maximal effect. Put shortly:
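Cells (CHO, stable ADRB2 overexpression) incubated 18-20hr at 37C; compounds added from DMSO; agonist mix (1nM isoproterenol, 100uM IBMX, 25uM Ro-20-1724) added; 0.5hr RT; d2-cAMP and anti-cAMP-cryptate added; 1hr RT; 665/615 nm read.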

Experiment [11] deals with D(2) dopamine receptor (Homo sapiens) (UniProt P14416). The experiment is described as follows: Dopamine D2 receptor (DRD2) small molecule agonists, cell-based qHTS assay (AID 1963594). Note: nearly all actives have a fitted effect of over 35% in size. Put shortly: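 HEK293 cells stably expressing DRD2 were cultured 24 h at 37 C, then given Ro20-1724 (0.1 mM final) and compounds for 10 min at room temperature. NKH477 (200nM) was then added for 30 min. cAMP was read by HTRF.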
Sequence of D(2) dopamine receptor (Homo sapiens) (P14416 whole entry, looked up): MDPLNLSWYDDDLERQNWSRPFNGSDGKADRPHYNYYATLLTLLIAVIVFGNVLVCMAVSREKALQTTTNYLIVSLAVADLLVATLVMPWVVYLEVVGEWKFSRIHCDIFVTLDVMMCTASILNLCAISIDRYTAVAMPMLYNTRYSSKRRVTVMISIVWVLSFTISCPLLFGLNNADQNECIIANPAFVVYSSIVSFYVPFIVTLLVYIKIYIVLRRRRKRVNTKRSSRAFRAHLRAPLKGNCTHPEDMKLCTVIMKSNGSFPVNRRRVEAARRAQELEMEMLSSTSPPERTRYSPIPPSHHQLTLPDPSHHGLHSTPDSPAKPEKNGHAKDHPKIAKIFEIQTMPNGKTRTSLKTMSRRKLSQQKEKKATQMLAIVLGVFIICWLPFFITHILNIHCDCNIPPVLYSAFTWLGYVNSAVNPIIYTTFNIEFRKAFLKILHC

Experiment [12] has the same target. As to the kind of experiment: Dopamine D2 receptor (DRD2) small molecule antagonists, cell-based qHTS assay (AID 1963595; active = well fitted inhibition curve with a large enough effect in the signal ratio in the repeat runs, with a control signal flat; the % refers to the signal ratio; note: potency is the fitted concentration of half-maximal effect). Put shortly: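 HEK293 cells stably expressing DRD2, preincubated with 0.1 mM Ro20-1724 and compounds 10 min, were stimulated with 200 nM NKH477 plus 12 nM quinpirole for 30 min at room temperature; cAMP measured by HTRF (665/620 nm).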
The nature of experiment [13]: p53 small molecule agonists, cell-based qHTS assay with rat liver microsomes: qHTS cell viability counter screen (AID 1963580). Note: nearly all actives have a fitted effect of over 45% in size. Summed up:
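p53RE-bla HCT-116 cells (4,000/well) rested 5 h at 37 C, then given Tox21 compounds in DMSO with rat liver microsomes (0.5 mg/mL final) plus NADPH (0.5 mg/mL final) for 16 h at 37 C. Viability read by CellTiter-Glo luminescence after 30 min at room temperature.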

Experiment [14] addresses 5-hydroxytryptamine receptor 2A (Homo sapiens) (UniProt P28223). The experiment is described as follows: 5-hydroxytryptamine receptor 2A (HTR2A) small molecule agonists, cell-based qHTS assay (AID 1963587). Note: nearly all actives have a fitted effect of over 30% in size. Note: potency is the fitted concentration of half-maximal effect. Summed up:
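HTR2A-CHO cells, plated 18 h at 37 C/5% CO2, dye-loaded 1 h at 37 C; compounds in DMSO added by pin tool (agonist mode). Intracellular calcium flux read as kinetic fluorescence on FDSS over 2 min at 1 s intervals.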

Experiment [15] is described as follows: p53 small molecule agonists, cell-based qHTS assay with human liver microsomes: qHTS cell viability counter screen (AID 1963579). Note: nearly all actives have a fitted effect of over 45% in size. Summed up:
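After the 460/530 nm beta-lactamase read, CellTiter-Glo was added to the same wells and luminescence measured after 30 min at room temperature, giving viability of p53RE-bla cells treated 16 h with compounds plus microsomes and NADPH.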

Experiment [16] is described as follows: p53 small molecule agonists, cell-based qHTS assay: qHTS cell viability counter screen (AID 1963581). Note: nearly all actives have a fitted effect of over 45% in size. Put shortly: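 p53RE-bla HCT-116 cells, compounds added 5 h after plating and incubated 16 h at 37 C. Cytotoxicity measured in the same wells as intracellular ATP by CellTiter-Glo luminescence after 30 min at room temperature.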
In experiment [17] the target is KiSS-1 receptor (Homo sapiens) (UniProt Q969F8). The experiment is described as follows: Human kisspeptin (KISS1R) small molecule agonists, calcium flux assay in KISS1R-HEK293 cells (AID 1920064; active = well fitted activation curve with a large enough effect in the repeat runs). Summed up:
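HEK293 cells stably expressing human KISS1R were loaded with calcium dye for 1 h at 37 C, then given compound; fluorescence (Ex/Em 480/540) was read kinetically for 3 min. Fifteen concentrations, triplicate.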

A short description of experiment [18]: p53 small molecule agonists, cell-based qHTS assay with human liver microsomes (AID 1963577).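 Note: p53 response element beta-lactamase reporter cells with liver microsomes plus NADPH.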 Put shortly:
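Steps: plate p53RE-bla cells, incubate 5 h at 37 C; add compound in DMSO; add microsomes (0.5 mg/mL final) and NADPH (0.5 mg/mL final); incubate 16 h at 37 C; add LiveBLAzer, 2 h RT; read fluorescence.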

Experiment [19] can be described thus: cAMP Responsive Elements (CRE) small molecule antagonists, cell-based qHTS assay (AID 1963591; active = well fitted inhibition curve with a large enough effect in the signal ratio in the repeat runs, not every such curve was filed as active; the % refers to the signal ratio). Put shortly:
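CRE-bla HEK293T cells plated 18 h, then given compound plus NKH477 at 0.25 uM final for 3 h at 37C. Beta-lactamase reporter read with LiveBLAzer B/G FRET substrate after 2 h at room temperature.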

For experiment [20], the target named is Beta-2 adrenergic receptor (Homo sapiens) (UniProt P07550). As to the kind of experiment: Adrenergic beta2 receptor (ADRB2) small molecule agonists, cell-based qHTS assay (AID 1963593).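 Note: CHO cells stably overexpressing human ADRB2.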 Put shortly:
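CHO cells stably over-expressing ADRB2 were plated overnight at 37C, then dosed with compounds plus a stimulation mix containing 100uM IBMX and 25uM Ro-20-1724 for 0.5hr at room temperature. cAMP was measured by HTRF competition, 1hr.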

Sequence of KiSS-1 receptor (Homo sapiens) (Q969F8 whole entry, looked up): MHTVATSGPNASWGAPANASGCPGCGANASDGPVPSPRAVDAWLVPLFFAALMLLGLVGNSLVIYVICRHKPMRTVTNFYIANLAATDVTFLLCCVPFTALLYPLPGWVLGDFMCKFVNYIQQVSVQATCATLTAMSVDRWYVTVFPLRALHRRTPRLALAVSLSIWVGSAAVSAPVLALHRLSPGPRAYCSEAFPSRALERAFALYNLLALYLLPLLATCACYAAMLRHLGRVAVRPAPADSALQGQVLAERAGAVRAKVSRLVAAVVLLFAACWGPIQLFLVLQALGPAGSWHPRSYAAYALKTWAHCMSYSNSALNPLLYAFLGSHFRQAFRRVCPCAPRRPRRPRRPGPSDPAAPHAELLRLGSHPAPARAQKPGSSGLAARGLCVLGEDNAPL
Sequence of Muscarinic acetylcholine receptor M1 (Homo sapiens) (P11229 whole entry, looked up): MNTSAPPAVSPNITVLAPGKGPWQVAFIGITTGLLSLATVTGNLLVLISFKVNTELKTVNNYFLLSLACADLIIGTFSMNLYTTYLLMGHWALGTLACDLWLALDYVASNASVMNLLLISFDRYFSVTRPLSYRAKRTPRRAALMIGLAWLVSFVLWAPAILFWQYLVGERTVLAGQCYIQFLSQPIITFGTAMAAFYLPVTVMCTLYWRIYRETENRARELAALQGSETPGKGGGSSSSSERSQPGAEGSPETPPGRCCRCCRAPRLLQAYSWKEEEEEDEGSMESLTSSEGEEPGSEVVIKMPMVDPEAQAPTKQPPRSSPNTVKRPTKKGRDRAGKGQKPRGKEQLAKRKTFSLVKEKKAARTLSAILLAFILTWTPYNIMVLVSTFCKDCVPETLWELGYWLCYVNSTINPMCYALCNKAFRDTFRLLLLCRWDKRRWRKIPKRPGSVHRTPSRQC
Sequence of Beta-2 adrenergic receptor (Homo sapiens) (P07550 whole entry, looked up): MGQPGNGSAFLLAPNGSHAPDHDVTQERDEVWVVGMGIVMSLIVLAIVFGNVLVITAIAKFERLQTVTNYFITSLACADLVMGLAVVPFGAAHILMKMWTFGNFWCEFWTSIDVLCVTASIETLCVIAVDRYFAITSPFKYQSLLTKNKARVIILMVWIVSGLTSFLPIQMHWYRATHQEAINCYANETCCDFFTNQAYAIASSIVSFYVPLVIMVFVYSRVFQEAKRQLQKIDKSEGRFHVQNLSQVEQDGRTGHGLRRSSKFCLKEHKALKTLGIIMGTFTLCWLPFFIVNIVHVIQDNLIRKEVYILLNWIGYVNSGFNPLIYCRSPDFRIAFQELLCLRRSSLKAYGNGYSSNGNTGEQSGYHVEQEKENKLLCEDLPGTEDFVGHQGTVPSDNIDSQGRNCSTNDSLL

`O=S(=O)(Oc1ccc(Cl)cc1)c1ccccc1`: the Potency result in [1], in experiment [2], in [3], in experiment [4], in experiment [5] and in experiment [6] was “inactive” in each case. The Potency result in experiment [8], in experiment [9], in experiment [10], in experiment [11] and in [12] was “inactive” in each case. The Potency in experiment [7] is 11.9 µM (active).
For `CC(C)OC(=O)c1cc(C(=O)OC(C)C)cc([N+](=O)[O-])c1`, the Potency result in [1], in experiment [2], in [3], in experiment [13], in experiment [6] and in [14] was “inactive” in each case. The Potency entry in [7], in experiment [8], in experiment [11] and in experiment [12] was “inactive” in each case. The Potency in [10] was 62.6 µM (active).
For the molecule `CCCOc1ccc(S(=O)(=O)N2CCN(CC)CC2)cc1-c1nc2c(CC)n(Cc3ccccn3)nc2c(=O)[nH]1`, the Potency result in experiment [1], in [2], in [3], in experiment [15], in experiment [13] and in experiment [16] was “inactive” each time. For the same molecule, the Potency entry in [14], in experiment [8] and in [12] was “inactive” in each case. Besides, the Potency in experiment [7] was 18.8 µM (active).
With `CC(C)=CCNc1ncnc2c1ncn2[C@@H]1O[C@H](CO)[C@@H](O)[C@H]1O`, the values for the Potency in experiment [1], in [9] and in experiment [12] were 7.5 µM (active), 11.9 µM (active) and 9.44 µM (active), respectively. For the same molecule, the Potency result in [17], in experiment [3], in experiment [18], in experiment [4], in experiment [15] and in [13] was “inactive” in each case. Further, the Potency result in experiment [6], in [14], in experiment [7], in experiment [8] and in experiment [10] was “inactive” throughout.
As to `CCOc1ccc(NC(=O)CC(C)=O)cc1`, the Potency result in experiment [1], in experiment [2], in experiment [3], in experiment [15], in [13] and in experiment [16] was “inactive” each time. The Potency result in experiment [6], in [14], in experiment [7], in [9], in experiment [10] and in [11] was “inactive” in each case. Also, the Potency entry in [12] was “inactive”.
Regarding `Nc1ccc([N+](=O)[O-])c(N)c1`, the Potency result in [1], in experiment [2], in experiment [18], in [4], in experiment [15] and in experiment [13] was “inactive” each time. In addition, the Potency entry in [16], in experiment [6], in [14], in [7], in experiment [8] and in experiment [9] was “inactive” in each case. The Potency entry in [19], in experiment [10] and in experiment [12] was “inactive” throughout.
For the molecule `OC(CCN1CCCCC1)(c1ccccc1)C1CCCCC1` (stereo unspecified), the Potency result in experiment [1], in [2], in experiment [3], in [15], in experiment [13] and in [16] was “inactive” each time. The Potency result in experiment [10] and in [11] was “inactive” throughout.
In the case of `O=C1c2ccccc2C(=O)c2c1ccc(O)c2O`, the Potency entry in experiment [1], in experiment [17], in [3], in experiment [18], in experiment [4] and in [15] was “inactive” in each case. Moreover, the Potency entry in [13], in experiment [16], in experiment [5], in [6], in experiment [14] and in experiment [7] was “inactive” each time. The Potency entry in experiment [8], in [9], in [19], in experiment [10], in experiment [20] and in [11] was “inactive” in each case.
Turning to `CNCCCCOc1ccccc1Cc1ccccc1`, the Potency result in experiment [1], in experiment [17], in experiment [3], in experiment [18], in experiment [4] and in experiment [16] was “inactive” in each case. Moreover, the Potency result in experiment [5], in [7], in experiment [8], in experiment [9], in experiment [19] and in experiment [11] was “inactive” in each case. Also, the figures for the Potency in experiment [6], in [14] and in [10] were 0.115 µM (active), 10.7 µM (active) and 8.41 µM (active), respectively.
